KB-3-1 tox: qHTS assay for MDR1-selective chemotherapeutics: Primary screen using the parental adenocarcinoma cell KB-3-1. KB-3-1 viability, CellTiter-Glo ATP luminescence, 72 h. Potency, µM (titrated, usually from 46.1 µM), usual class: cytotoxic. hit rate 1.4% among 400,000. AID 1347075, 2019; note: nearly all actives have a fitted effect of over 60% in size
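Cytotoxicity measured as CellTiter-Glo luminescence after 72 h at 37 C. Compound titrations were pinned onto drug-naive KB-3-1 parental adenocarcinoma cells grown in DMEM with 10% FBS, and normalized data fitted to concentration-response curves.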
HT1080-NT tox: qHTS for induction of synthetic lethality in tumor cells producing 2HG: qHTS for the HT-1080-NT fibrosarcoma cell line; hit rate 1.6% among 360,000; Potency, µM (titrated, usually from 46.1 µM), without a hit: at the top dose activity, negative = less viability, actives largely listed as cytotoxic; HT-1080-NT fibrosarcoma viability, CellTiter-Glo ATP luminescence, 48 h; AID 686970, 2013;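 note: NT is the 2HG producing partner of a matched IDH1 knockdown line; 0% = DMSO-treated cells and -100% = media-only wells without cells; nearly all actives have a fitted effect of over 55% in size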
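Luminescent CellTiter-Glo readout after 48 hours of compound exposure at 37 degrees C defined viability of HT-1080-NT cells. Activity was normalized to DMSO wells and cell-free media wells; concentration-response curves were fitted and assigned curve classes.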
KB-V1 MDR tox: qHTS assay for MDR1-selective chemotherapeutics: Primary screen using the drug-selected MDR subline cells KB-V1; Potency, µM (top dose mostly 46.1 µM), usual class: cytotoxic; KB-V1 MDR cells viability, CellTiter-Glo, 72 h; hit rate 3.4% among 400,000; AID 1347076, 2019; note: nearly all actives have a fitted effect of over 60% in size
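KB-V1, DMEM (no phenol red) + 10% FBS; cpd pin-transferred, titration series; 72 h, 37 degrees C; CellTiter-Glo, luminescence. Data normalized, curve-fit.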
HT1080 IDH1KD tx: qHTS for induction of synthetic lethality in tumor cells producing 2HG: qHTS for the HT-1080-IDH1KD cell line. hit rate 2% among 360,000. HT-1080 IDH1 knockdown viability, ATP luminescence, 48 h. Potency, µM (top dose mostly 46.1 µM), for the others: at the top dose activity, negative = toxicity, most hits filed as cytotoxic;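 note: 0% = DMSO wells and -100% = cell-free medium wells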
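Knockdown cells (IDH1KD HT-1080) received compounds 2 h after plating at 750 cells/well and were kept 48 h at 37 °C in 5% FBS RPMI. A CellTiter-Glo luminescence read gave % activity for curve fitting.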
* = called active by the depositor; i = inactive; ? = inconclusive; / = not tested or not shown; ! = not active in a repeat; [ ] = another dose, or the depositor's remark. A selection: hits, their analogues and other compounds. The true share with any hit is near 5.7%. Calls come from the whole dose curve; as a rule, active = well fitted curve in the direction sought with a large enough effect; inconclusive = small, poorly fitted or top-dose-only effect, or another doubt; inactive = no such curve, though single readings can be large; an effect the other way counts as inactive or inconclusive. Unless noted, % is set by controls: 0 for no effect and ±100 for the full control effect; potency is the fitted concentration of half-maximal effect.

SMILES | KB-3-1 tox | HT1080-NT tox | KB-V1 MDR tox | HT1080 IDH1KD tx
Cc1cccc(OCC(=O)NCC(=O)N/N=C/c2ccc(O)cc2O)c1 | i | -19% | ? | 18µM*
CC1CCCCN1C(=O)CSc1nc2ccsc2c(=O)n1Cc1ccccn1 (stereo unspecified) | i | 9% | 18µM* | -7%
Cc1ccn2c(Nc3ccccc3C)c(-c3ccncc3)nc2c1 | i | -1% | 23µM*! | 7%
Cc1c(CC(=O)NCc2ccccc2)c(=O)oc2c(C)c(O)ccc12 | 13µM* | / | ? | /
COC(=O)c1ccc(COc2ccccc2/C=C(\C#N)C(=O)Nc2ccc(C)cc2C)cc1 | i | 23% | ? | ?
Nc1c2c(nc3sc4c(c13)CCCC4)-c1ccccc1CC2 | ? | ? | ? | 18µM*
Cc1ccc2nc(-c3ccncc3)c(NC3CCCC3)n2c1 | i | -3% | i | -4%
O=C(Cc1coc2cc(O)ccc12)NNC(=O)c1cccs1 | i | 1% | ? | -12%
CCC(=O)N1CCN(c2ccc(Cl)cc2NC(=O)c2ccc([N+](=O)[O-])o2)CC1 | i | ? | i | ?
O=C(N1CCOCC1)N1CCCC(c2nc(-c3cccs3)no2)C1 (stereo unspecified) | i | 10% | 15µM* | 0%
CC(C)c1ccc2[nH]c(O)c(N=NC(=S)NCCc3ccccc3)c2c1 | ? | ? | i | ?
COc1ccc(CNC(=O)c2cnc3sc(N4CCC(C)CC4)nn3c2=O)c(OC)c1 | i | / | i | /
Cc1cc(NCCN2CCOCC2)n2nc(C)c(-c3ccccc3)c2n1 | i | -7% | i | -4%[9.24 µM]
COc1ccc(NC(=O)NCCN2CCCCC2)cc1 | i | 8% | i | 5%
Cn1cc(C(=O)N/N=C/c2cccs2)c2ccccc21 | i | -30% | i | ?
COc1cc(/C=C/C(=O)c2ccc(F)cc2)cc(OC)c1OC | i | 23µM* | ? | 18µM*
Cc1ccc2c(=O)c(C(=O)c3cccc(Cl)c3)cn(CC(=O)Nc3ccccc3C(F)(F)F)c2n1 | i | / | i | /
COc1ccc(Cl)cc1NC(=O)CN(C)C(=O)c1cccc(S(=O)(=O)N2CCN(C)CC2)c1 | i | 6% | 21µM* | 0%
Cc1nc2c(-c3ccccc3)c[nH]n2c(=O)c1Cc1ccccc1 | 12µM* | 7% | ? | -4%
COc1ccc(C(=O)c2[nH]c(N)c(C(=O)NCCc3c[nH]c4ccccc34)c2-c2ccc(Cl)c(F)c2)cc1 | ? | ? | i | 21µM*
O=C(COc1ccccc1)Nc1ccc(S(=O)(=O)N2CCCC2)cc1 | i | 16% | i | 8%
CCCC(C)NNC(=O)c1cc2ccccc2[nH]1 (stereo unspecified) | i | -1%[9.24 µM] | i | -5%
O=C(Nc1ccc2ccccc2c1)Nc1nnc(-c2ccccc2Cl)s1 | i | / | i | /
O=C1c2ccccc2C2(c3ccccc3)N1CCN2C(=O)C(Cl)(Cl)Cl (stereo unspecified) | ? | ? | 16µM* | ?
COc1ccc(CN(C)c2ccc(S(=O)(=O)N3CCN(C)CC3)cc2[N+](=O)[O-])cc1OC | ? | -17% | ? | ?
SMILES | KB-3-1 tox | HT1080-NT tox | KB-V1 MDR tox | HT1080 IDH1KD tx
C#CC[N+](C)(C)CCCCCCCC | 5.2µM* | ? | i | ?
O=C(CCNc1ccc(Br)cc1)c1cccc([N+](=O)[O-])c1 | i | 23µM* | i | ?
CCCCNC(=O)C[C@@H]1C[C@@]2(C(=O)OC)CC(C)(C)CC=C2N(CCc2ccc(OC)c(OC)c2)C1=O | i | 1% | ? | 4%
Cc1ccc(-c2cnc(C3CC3)o2)cc1S(=O)(=O)Nc1ccccc1 | 7.3µM* | -26% | ? | ?
CCOc1ccccc1NC(=O)C(=O)Nc1ccc2nc3n(c(=O)c2c1)CCCCC3 | i | / | ? | /
COc1ccc(C)cc1NC(C)C(=O)c1c[nH]c2ccccc12 (stereo unspecified) | i | / | i | /
Fc1ccc(CNn2cnnc2SCc2ccc(F)cc2)cc1 | i | -24% | ? | ?
Nc1nc(COC(=O)c2ccc3c(c2)OCCO3)nc(Nc2ccccc2)n1 | i | -7% | 21µM* | -8%
COc1ccc(-c2cccc(NS(=O)(=O)c3cc(C)c(Cl)cc3C)c2)nn1 | i | / | i | /
CCn1cc(C(=O)NCc2ccc3c(c2)OCO3)c(=O)c2cc(F)c(N3CCN(C(=O)c4ccco4)CC3)cc21 | ? | 18µM* | i | 18µM*
COc1cccc(-c2cc3nc(-c4ccccc4)cc(N4CCN(C(=O)c5ccoc5)CC4)n3n2)c1 | ? | -18% | ? | ?
O=C(C[N+]1(CC(O)c2ccccc2)CCCCC1)c1ccccc1 (stereo unspecified) | i | / | i | /
CCOC(=O)c1cccc(NC(=O)C2CCN(S(=O)(=O)c3cccs3)CC2)c1 | ? | ? | 7.3µM* | ?
CCCc1cc(NCCCCO)n2c(nc3ccccc32)c1C#N | i | -11% | 23µM* | -13%
O=C(Cc1ccc(Cl)cc1)Nc1cccc(S(=O)(=O)N2CCCCC2)c1 | ? | 0% | i | -10%
Fc1ccc(N2CCN(c3nc4ccccc4c4nc(-c5cccnc5)nn34)CC2)cc1 | i | / | i | /
CN(c1ccc([N+](=O)[O-])cc1C(=O)Nc1ccccc1)C1CCCCC1 | i | -24% | 13µM* | ?
Cc1[nH]nc2c1C(c1ccc(F)cc1)C(C#N)=C(N)O2 (stereo unspecified) | i | -1% | ? | 16%
CC1CCCN(C(=O)C2CCN(C(=O)Nc3ccccc3)CC2)C1 (stereo unspecified) | i | 4%[9.24 µM] | i | 0%
CC(=O)Nc1cccc(-c2nnc(-c3ccccc3)o2)c1 | i | 17% | ? | 6%
Cc1ccc(NC(=S)NNC(=S)Nc2ccc(C)cc2C)cc1 | 1µM* | -30% | 4.6µM* | -21%
O=C(Nc1nc2ccc(F)cc2s1)C1=COCCO1 | ? | ? | 12µM* | ?
CCOc1ccc(C(=O)/C=C/Nc2ccc(S(=O)(=O)N=C(N)N)cc2)cc1 | i | ? | i | 18µM*
CC1(C(=O)Nc2ccc(F)c(Cl)c2)Cc2c(-c3ccc(C(N)=O)cc3)ccnc2O1 (stereo unspecified) | i | ? | ? | 21µM*
COc1cc(C2C(C#N)=C(N)Oc3cc(N(C)C)ccc32)cc2c1OCO2 (stereo unspecified) | 0.82µM* | 0.2µM* | 0.016µM* | ?
COc1ccc(C2CCCN2CC(O)COc2ccccc2C(C)C)cc1 (stereo unspecified) | i | 21µM* | ? | 21µM*
COc1cc(OC)c(NC(=O)CCc2nc(C3=CCN(Cc4cccc(Cl)c4)CC3)no2)cc1Cl | i | / | i | /
COc1ccc(C2=Nn3c(nnc3-c3ccccn3)SC2)cc1OC | i | -15% | i | -14%
